High-throughput results from PubChem BioAssay.
Sampled rows, rich in hits. Any-hit rate of the full collection: about 6.5%.
VACV Venus inh: vaccinia inhibition (Venus reporter) | Vaccinia virus Venus reporter expression, fluorescence | Potency, µM (titrated, usually from 36.5 µM), hits mostly inhibitors | 330,000 tested, 0.46% active; calls by dose curve; tested in A549 cells; also: nearly all actives have a fitted effect of over 30% in size
FMDV inh: blocks foot and mouth disease virus | FMDV antiviral cell-based qHTS | Potency, µM (doses to about 57.9 µM), usual class: inhibitors | AID 1159524 | 410,000 tested, 1.2% active; calls by dose curve; tested in HEK293T cells; also: read-out not given here; nearly all actives have a fitted effect of over 45% in size
Marburg entry inh: blocks Marburg virus binding to or entry into cells | Marburg virus pseudotyped entry inhibition, cell reporter | Potency, µM (highest dose often 37.8 µM), hits mostly inhibitors | 300,000 tested, 1.8% active | AID 540276; calls by dose curve; tested in HEK293 cells
Vaccinia mCherry: inhibitors of vaccinia virus infection (mCherry reporter signal); Vaccinia virus mCherry reporter infection, fluorescence; Potency, µM (highest dose often 36.5 µM), hits mostly inhibitors; 310,000 tested, 0.63% active; calls by dose curve; tested in A549 cells; also: nearly all actives have a fitted effect of over 35% in size
Lassa entry inh: blocks Lassa virus binding to or entry into cells | Lassa virus pseudotype entry inhibition, cell reporter | Potency, µM (top dose mostly 37.9 µM), actives largely listed as inhibitors | 300,000 tested, 1.2% active | AID 540256; calls by dose curve; tested in HEK293 cells; also: nearly all actives have a fitted effect of over 50% in size
HCMV antiviral: inhibitors of human cytomegalovirus; HFF cells, HCMV-luciferase reporter, 72 h; active compounds read low; activity change, negative = inhibition, % at 57.5 µM; 410,000 tested, 4.5% active; AID 1259415; in the data active = activity change below about -60%; inconclusive = no clear call, values can overlap the other calls; inactive = above about -39%
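Compounds were evaluated in HFFs infected with an HCMV luciferase reporter virus (MOI 1 PFU/cell). Luciferase in lysates collected 72 h post infection served as the replication measure.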
Hits are given with their value; 0 = inactive; ? = inconclusive; - = no result shown; ! = not active in a repeat; [ ] = remark or other dose.

SMILES	VACV Venus inh	FMDV inh	Marburg entry inh	Vaccinia mCherry	Lassa entry inh	HCMV antiviral
COc1ccccc1NC(=O)Cn1c(=O)n(-c2cccc(C)c2)c(=O)c2c1c1cc(C)ccc1n2C	0	0	-	0	0	0
CN(C)CCC1Sc2ccccc2Oc2ccccc21 (configuration not stated)	0	0	?	0	0	0
COC/C=C/C1=CC2=CC(=O)C(C)(OC(=O)c3cnc4ccccc4n3)C(=O)C2=CN1Cc1ccccc1 (configuration not stated)	?	14µM	0	0	-	0
CCC(C)N1C(=O)/C(=C/c2ccc3c(c2)CCN3CCCCl)C(=O)NC1=S (configuration not stated)	0	31.6µM	0	0	?	0
CCOC(=O)c1c(C)oc2c1c(C(c1ccccc1)N1CCOCC1)c(O)c1ccccc12 (configuration not stated)	-	0	?	-	23.1µM	0
CCc1ccc(NC(=O)COC(=O)c2ccccc2OCC(=O)N(C)C)cc1	0	-	-	0	-	-
NC(N)=NC(N)=Nc1cccc2ccccc12	0[7.34 µM]	0	0	0[7.34 µM]	0	0
O=C(NCCO)c1cn(C2CCCN(Cc3cccc(C(F)(F)F)c3)C2)nn1 (configuration not stated)	0	0	-	0	-	-
O=C(NC1CC2CCCC(C1)N2S(=O)(=O)c1ccccc1)c1ccccc1 (configuration not stated)	0	?	?	0	0	0
CCOC(=O)C1=C(C)NC(C)=C(C(=O)OC)C1c1cccc([N+](=O)[O-])c1 (configuration not stated)	0	0	2.5µM!	0	?	?
CCc1cccc(CC)c1NC(=O)c1cccc(NC(=O)c2ccccc2)c1	-	0	?	-	0	-67
O=C1CCC[C@@H]2[C@@H](Cc3ccccc3)[C@H](N3CCN(c4ccccc4)CC3)C[C@@H]3CCN1[C@@H]32	?	0	-	?	-	-80
COc1ccc(CC(=O)NCc2ccc3c(c2)CCN3C(=O)c2ccc(C)cc2)cc1OC	0	0	-	0	0	0
O=C(Nc1ccc(Cl)c(C(F)(F)F)c1)c1ccc2c(c1)CCN2S(=O)(=O)c1ccccc1	?	0	?	?	?	-74
Cc1nn(Cc2ccc(F)cc2)c2sc(C(=O)Nc3ccc(N4CCOCC4)cc3N3CCOCC3)cc12	?	0	?	?	?	-67.2
Oc1ccc(Cl)cc1/C=C/c1ccc2cccc(O)c2n1	0	0	?	?	0	0
COc1ccc(-c2nnc(SCC(=O)NC3CCCC3)nc2-c2ccc(OC)c(OC)c2)cc1OC	0	0	-	0	?	0
Cc1cc(Oc2nc3ccccn3c(=O)c2/C=C(\C#N)C(=O)NC2CCS(=O)(=O)C2)ccc1Cl (configuration not stated)	0	?	?	0	?	-66
O=C(Nc1ccc(-c2nc3ccccc3o2)cc1)c1ccc(N2C(=O)C3C4C=CC(C4)C3C2=O)cc1 (configuration not stated)	0	-	0	0	15µM	0
COc1ccccc1C(C[N+](=O)[O-])c1c(N)n(C)c(=O)n(C)c1=O (configuration not stated)	-	32µM	-	-	-	-97
Cc1cccc(C(=O)NCC(=O)OCC(=O)c2ccc3ccccc3c2)c1	0	-	-	0	-	-
O=C(Nc1nc2ccccc2[nH]1)c1ccc(Cl)cc1	0	0	?	0	2.5µM	0
O=C(CNc1cccc2ccccc12)N/N=C/c1ccc([N+](=O)[O-])o1	-	0	?	-	?	-94.9
CCOC(=O)N1CCc2[nH]c3ccc(C)cc3c2C1	?	?	?	0	?	0
CCCN1CNc2c(c(=O)[nH]c(=S)n2CCc2ccccn2)C1	0	-	-	0	-	-
SMILES	VACV Venus inh	FMDV inh	Marburg entry inh	Vaccinia mCherry	Lassa entry inh	HCMV antiviral
Clc1ccc(-n2nnnc2-c2ccccc2)cc1	-	0	0	-	0	0
COc1ccccc1C(CNC(=O)C(CCSC)NC(=O)c1ccccc1Cl)N1CCCC1 (configuration not stated)	0	0	2.8µM	0	0	0
O=C(/C=C/c1cccs1)Nc1ccc(N2CCOCC2)c(S(=O)(=O)Nc2ccccc2Cl)c1	0	0	?	0	?	-78
O=C(Nc1ccnn1C1CCN(Cc2ccc(F)cc2)CC1)C1CC1	-	0	-	-	-	?
CCc1ccc(NC(=O)CCC(=O)N2CCSc3ccccc32)cc1	0	?	-	0	-	0
CC(OC(=O)/C=C/c1ccco1)C(=O)Nc1cccc([N+](=O)[O-])c1 (configuration not stated)	0	?	?	0	0	0
O=C(NCCN1CCCCC1)c1ccc(Cn2c(SCc3cccc(F)c3)nc3cccnc32)cc1	0	0	4.5µM	0	-	?
O=C(CN1CCCCC1)Nc1cccc(Cl)c1Cl	0	0	0	0	0	0
